This is a sample that favours compounds with a hit; in the whole collection about 9.4% have one here.
SMN2 splice enh = enhancers of SMN2 splice variant expression; 210,000 tested, 2.8% active; HEK293 SMN2-luciferase splicing reporter, luminescence, 30-36 h; AID 1458; Potency, µM (doses to about 46.1 µM), for inactives: at the top dose activity change, positive = activation, hits mostly activators; further: % of control where 0% means no effect; nearly all actives have a fitted effect of over 55% in size
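HEK293 cells carry an SMN2 […]–luciferase reporter in which exon 7 inclusion puts luciferase in frame. Cells were plated 10-12 h before compound addition, then incubated 30-36 h at 37C. ONE-Glo luminescence was read; sodium butyrate at 4.5 mM final served as control.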
FLuc modulator = inhibits or activates purified firefly luciferase, miR-21 counter-screen; P08659; purified FLuc, Km substrates, luminescence inhibition; AID 588342; 360,000 tested, 6.9% active; Potency, µM (titrated, usually from 57.5 µM), for inactives: at the top dose activity change, negative = inhibition, actives largely listed as inhibitors;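 further: plate controls were vehicle for no effect and reference inhibitor for full effect; nearly all actives have a fitted effect of over 55% in size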
Target sequence (P08659 whole entry, looked up): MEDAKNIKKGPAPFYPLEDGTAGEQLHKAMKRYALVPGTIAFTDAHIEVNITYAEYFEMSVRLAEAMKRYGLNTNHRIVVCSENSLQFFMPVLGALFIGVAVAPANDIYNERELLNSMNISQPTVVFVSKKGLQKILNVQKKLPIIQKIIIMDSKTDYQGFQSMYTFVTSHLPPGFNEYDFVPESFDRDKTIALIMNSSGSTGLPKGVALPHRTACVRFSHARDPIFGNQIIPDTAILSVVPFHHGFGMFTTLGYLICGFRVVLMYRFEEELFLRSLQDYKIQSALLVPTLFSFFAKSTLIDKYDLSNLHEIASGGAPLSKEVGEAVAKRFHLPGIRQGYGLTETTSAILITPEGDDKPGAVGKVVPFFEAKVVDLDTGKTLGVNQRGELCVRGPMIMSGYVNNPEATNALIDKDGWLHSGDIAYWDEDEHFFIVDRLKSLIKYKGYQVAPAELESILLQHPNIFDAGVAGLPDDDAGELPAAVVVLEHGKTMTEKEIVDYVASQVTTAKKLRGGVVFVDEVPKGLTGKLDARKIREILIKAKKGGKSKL
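Purified P. pyralis luciferase, 10 nM final, with Km-level 10 uM D-luciferin and 10 uM ATP in 50 mM Tris acetate pH 7.5, 10 mM Mg acetate, 0.01% Tween-20, 0.05% BSA; 6-point qHTS titration about 60 µM downward; luminescence read.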
Rab9 promoter act = activators of Rab9 promoter; AID 485297; Potency, µM (top dose mostly 9.22 µM), for the others: at the highest dose activation, negative = inhibition, most hits filed as activators; 320,000 tested, 2.8% active; Huh7 Rab9 promoter-luciferase reporter, luminescence, 24 h; further: % of control where 0% means no effect; nearly all actives have a fitted effect of over 60% in size
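Huh7 cells stably carrying a Rab9 promoter-luciferase reporter, 1500 cells per well in OP-MEM I with 10% FBS, treated with compound 24 hours at 37C. Luciferase activity read by luminescence after 10 minutes with Amplite reagent.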
NPC1 promoter act = NPC1 promoter activation | Potency, µM (highest dose often 9.22 µM), inactives show at the top dose activation, hits mostly activators | 320,000 tested, 2.4% active | Huh7 NPC1 promoter luciferase reporter, 24 h; further: % of control where 0% means no effect; nearly all actives have a fitted effect of over 60% in size
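Readout is luciferase luminescence, reflecting NPC1 promoter activation in stably transfected Huh7 cells after 24 h compound exposure at 37 °C in reduced-serum medium with 10% FBS.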
ELG1 repair inh = blocks ELG1-dependent DNA repair in HEK293T cells; HEK293T ELG1-luciferase reporter, luminescence, 16 h; DNA damage induced by 5-fluorouridine; Potency, µM (doses to about 46.1 µM), inactives show at the highest dose activity change, negative = inhibition, actives largely listed as inhibitors; 330,000 tested, 2.3% active; further: on the % scale 0 is the no-effect control and ±100 the full control effect; nearly all actives have a fitted effect of over 55% in size
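HEK293T cells expressing luciferase-tagged ELG1 (2,000/well) received 5-Fluorouridine plus compound or DMSO for 16 hr at 37 °C. Luciferase was read by ONE-Glo luminescence after 30 min at room temperature.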
ELG1 genotoxic = inducers of genotoxicity in HEK293T ELG1-luciferase cells; HEK293T ELG1-luciferase reporter, luminescence, 16 h; Potency, µM (titrated, usually from 46 µM), inactives show at the highest dose activity change, positive = activation, hits mostly activators; 330,000 tested, 1.3% active; further: % of control where 0% means no effect; nearly all actives have a fitted effect of over 60% in size
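HEK293T cells expressing luciferase-tagged ELG1 were treated with compound or DMSO for 16 hr at 37°C. Luciferase activity was then read after 30 min with ONE-Glo at room temperature; rising signal flags genetic stress.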
Active calls of the source: *; u = inconclusive; x = no result given; [ ] = dose if it differs, or a comment. The call rests on the fitted dose curve; in most records, active means well fitted curve in the direction sought with a large enough effect; inconclusive means small, poorly fitted or top-dose-only effect, or another doubt; inactive means no such curve, though single readings can be large; an effect the other way counts as inactive or inconclusive. Potency means the concentration at half of the fitted maximal effect.

SMILES | SMN2 splice enh | FLuc modulator | Rab9 promoter act | NPC1 promoter act | ELG1 repair inh | ELG1 genotoxic
COCCCNC(=O)c1c(NC(=O)Cc2coc3cc(C)ccc23)sc2c1CCCC2 | u | -17% | x | x | x | x
CC1(C)CC(NC(=O)c2cc(Cl)ccc2Cl)CC(C)(C)N1 | x | 3% | -4% | 2% | -3% | 0%
Cc1ccc2c(c1)C(=O)C(=O)N2CCOc1ccccc1 | -19% | 13µM* | -3% | -6% | 10% | u
Cc1ccc(-c2oc3ccccc3c(=O)c2O)cc1 | 6% | u | 27% | 25% | u | 23µM*
O=C(/C=C/c1ccc2ccccc2c1)c1ccoc1 | -5% | 0.54µM* | u | u | u | 6%
COc1ccc(/C=C(/C(=O)c2cccs2)N2C=CC=CC2=C(C#N)C#N)cc1 | x | 13µM* | 1% | -11% | u | u
Oc1nc(Nc2ccccc2)sc1/C=C1\C=Nc2ccccc21 | x | 19µM* | 2.8µM* | 4µM* | u | u
CCCCC/C=C\C/C=C\C=C\[C@@H](O)C/C=C\CCCC(=O)O | -1% | x | x | x | x | x
Cn1c(=O)c2cn(-c3ccc4c(c3)OCCO4)cc2n(C)c1=O | u | u | u | u | u | 11µM*
CCOC(=O)c1ccc(N/C=C/C(=O)C(C)(C)C)cc1 | u | 3µM* | 3.5µM* | 3.5µM* | u | u
O=C(Cc1ccccc1[N+](=O)[O-])OCN1C(=O)c2ccccc2C1=O | x | 9.5µM* | 10% | -10% | 1% | 5%
O=C1c2cccnc2C(=O)N1c1cccc(-c2nc3ccccc3o2)c1 | 1% | 3.8µM* | -7% | 1% | u | 3%
CCC(CC)C(=O)Nc1nc2c(s1)CC(C)CC2 (centres undefined) | x | -21% | x | x | x | x
Cc1cccc(OCCN2C(=O)C(=O)c3cc(C)ccc32)c1 | -9% | 12µM* | -18% | -11% | -11% | u
CCC(C)(C)C1CCc2c(sc(NC(=O)c3ccccc3C(=O)O)c2C#N)C1 (centres undefined) | x | 11µM* | 1% | -3% | u | -7%
Cc1cc(S(=O)(=O)Nc2cc3c(cc2N2CCOCC2)n(C)c(=O)c(=O)n3C)ccc1F | x | -2% | x | x | x | x
Oc1cccc(-c2nc3ccccc3s2)c1 | u | 1.7µM* | u | 1% | u | 1.5µM*
FC(F)(F)COc1nc(OCC(F)(F)F)nc(N2CCN(c3ccccc3)CC2)n1 | -25% | 1% | 0% | -3% | 23µM* | -8%
O=C(CCSc1ccc(Cl)cc1)N1CCN(c2ncccn2)CC1 | 8% | 19µM* | 25% | u | u | u
Cc1cccc(C(=O)Nc2ccc(C(=O)N/N=C/c3ccc4c(c3)OCO4)cc2)c1 | x | -7% | -5% | 0% | 8% | 8%
COc1ccc(S(=O)(=O)NCc2cc(=O)n(C)c(=O)n2C)cc1C | x | 7% | -2% | -3% | 0% | -1%
CCN(CC)C(=O)c1ccc2nc(-c3ccccc3)c(-c3ccccc3)nc2c1 | -22% | -5% | 1% | -1% | u | -4%
O=C(Nc1ccc(Nc2ccccc2)cc1)c1ccco1 | 13µM* | 7.6µM* | 0.56µM* | u | u | 9.2µM*
CC1=NN(C(N)=S)C(=O)C1N=Nc1cccc(Cl)c1C (centres undefined) | x | 11µM* | 3.5µM* | u | u | 7%
COc1ccc(CNc2ncnc3c2cnn3-c2ccc(C)c(C)c2)cc1 | x | -7% | x | x | x | x
SMILES | SMN2 splice enh | FLuc modulator | Rab9 promoter act | NPC1 promoter act | ELG1 repair inh | ELG1 genotoxic
Cc1ccc(C(=O)Nc2nc(=O)n(C(=O)CC(C)C)s2)cc1 | 9% | u | 2% | -1% | 1% | 0%
Cc1ccc(-c2nc3ccccc3c(=O)n2O)cc1 | x | 1% | -4% | 8% | 23% | -5%
CCCCn1cnc2c(SC)ncnc21 | -9%[9.22 µM] | x | x | x | x | x
Cc1ccc(-n2cc3c(c2-c2ccccc2Br)c(=O)n(C)c(=O)n3C)cc1N | 10% | 4% | x | x | x | x
COc1cccc2c(N/N=C/c3ccccc3)cc(C)nc12 | x | 2% | -5% | 0% | -12% | -1%
COc1ccc(C(=O)N2CCC3(CCCN(c4ncccn4)C3)CC2)cc1 | -8% | x | x | x | x | x
N/N=C1/c2ccccc2N[C@H]1OC(=O)Nc1ccccc1 | 21%[9.22 µM] | x | x | x | x | x
COC(=O)C1C(=O)c2c([nH]c(C(=O)OC3CCCC3)c2C)CC1C (centres undefined) | 14µM* | 2.4µM* | x | x | x | x
CCc1nc2oc3ccccc3c(=O)c2c(=O)n1-c1ccccc1 | 11µM* | -1% | 3% | 14% | u | 13µM*
Cc1ccc(NC(=O)c2cnc(SCC(=O)N3CCOCC3)n(C)c2=O)cc1C | x | 15µM* | x | x | x | x
Cc1ccc2[nH]c3c(=O)n(Cc4ccncc4)cnc3c2c1 | -16% | -2% | -3% | 2% | 8% | 0%
COc1cc(/C=C/c2nc(C#N)c(N3CCN(C)CC3)o2)cc(OC)c1OC | 5% | -7% | x | x | x | x
O=C(NCCOc1ccccc1)c1cc2ccccc2o1 | 10µM* | 5.4µM* | x | x | x | x
Cc1ccsc1/C=N/NC(=O)C(O)c1ccccc1 (centres undefined) | x | -4% | 6% | -2% | 21% | 0%
CCCCNC(=S)N(Cc1ccco1)Cc1cc2cc3c(cc2[nH]c1=O)OCCO3 | -16%[1.84 µM] | -2% | 1% | -1% | 15µM* | -8%
O=C(Nc1ccc(Nc2ccccc2)cc1)c1ccc(F)cc1 | x | 19µM* | 12% | 16% | u | 3%
O=c1[nH]c(COc2ccc(Br)cc2Cl)nc2ccccc12 | x | 1.9µM* | 3.5µM* | 3.2µM* | u | 7.3µM*
Cn1cccc1-c1cc2n(n1)CCC(=O)N2CC(=O)Nc1ccc(F)cc1Cl | x | -3% | x | x | x | x
Cc1ccc(C(=O)Nc2nnc(S(=O)(=O)N3CCOCC3)s2)cc1 | x | -23% | u | 4% | u | 0%
O=C(Nc1ccnn1C1CCN(Cc2ccccc2)CC1)C1CCCC1 | x | 2% | 5% | -5% | 9% | 1%
COc1ccc(C(=O)NCC(=O)OCC(=O)NCc2ccc3c(c2)OCO3)cc1 | x | x | x | x | 13% | 1%
COc1cc2ccccc2cc1C(=O)Nc1ccc(C)cn1 | x | 3µM* | u | u | u | 2.9µM*
O=C(Nc1ccc(Cl)cc1)c1csc(Cc2ccccc2)n1 | u | 5.4µM* | u | 22% | u | u

Assay outcomes as filed in PubChem.
